# From PubChem BioAssay
# An excerpt weighted towards active compounds, which were near 3% of everything screened.
# TR SRC2 fluor cs = Total Fluorescence Counterscreen for Inhibitors of the Interaction of Thyroid Hormone Receptor and Steroid Receptor Coregulator 2 | TRb/SRC2 Texas Red total fluorescence interference | Potency, µM (top dose mostly 106 µM) | 0.29% of 280,000 active; active means well fitted curve in either direction with a large enough effect; inconclusive means small, poorly fitted or top-dose-only effect
#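 Flags fluorescent or light-absorbing compounds by total fluorescence, S + 2P, at 555 nm excitation and 632 nm emission. Mixture: 20 nM Texas Red SRC2 peptide, 0.6 uM human TRb LBD, 1 uM T3, 5% DMSO; compound exposure 5 h at ambient temperature.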
# Tau fibril FP = qHTS for Inhibitors of Tau Fibril Formation, Fluorescence Polarization. Microtubule-associated protein tau (Homo sapiens), P10636. K18 P301L tau heparin fibrillization, Alexa594 FP, 6 h. Potency, µM (doses to about 57.7 µM), usual class: inhibitors. 0.39% of 280,000 active; further: nearly all actives have a fitted effect of over 55% in size
# Target sequence (P10636 561-689 P618L limits assumed): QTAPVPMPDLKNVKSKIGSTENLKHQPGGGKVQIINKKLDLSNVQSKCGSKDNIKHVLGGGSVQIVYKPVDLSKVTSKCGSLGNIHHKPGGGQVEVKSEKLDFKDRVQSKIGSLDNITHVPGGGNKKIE
#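 Compound effects on tau fibrillization are measured by Alexa 594 fluorescence polarization (ex 555, em 632 nm). K18 P301L tau is used at 15 uM with 0.24 uM labeled tracer, and 20 uM heparin induces aggregation over 6 hr at 37 C.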
# Tau ThT inhib = qHTS for Inhibitors of Tau Fibril Formation, Thioflavin T Binding; Microtubule-associated protein tau (Homo sapiens), P10636; recombinant tau K18 P301L, heparin-induced fibrillization, ThT fluorescence; Potency, µM (top dose mostly 57.4 µM), hits mostly inhibitors; 2.1% of 270,000 active; AID 1460, 2008; further: nearly all actives have a fitted effect of over 55% in size
#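 Heparin-induced fibrillization of the P301L-mutant K18 repeat-domain fragment of human tau was followed by ThT binding in quantitative high-throughput format.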
# Tau fluor counter = Counterscreen qHTS for Inhibitors of Tau Fibril Formation, Fluorescence Polarization; Potency, µM (series often up to 57.7 µM); 0.93% of 280,000 active; tau K18 P301L Alexa594 fluorescence, heparin fibrillization; AID 1463, 2008; further: nearly all actives have a fitted effect of over 55% in size
#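 Human tau K18 P301L (15 uM unlabeled, 0.24 uM Alexa 594-labeled) in 100 mM sodium acetate pH 7 with 20 uM heparin, 6 hr at 37 C. ThT 30 uM added, 1 hr ambient; Alexa 594 FP and total fluorescence read at 555/632 nm.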
# TRb SRC2 PPI = qHTS for Inhibitors of the Interaction of Thyroid Hormone Receptor and Steroid Receptor Coregulator 2; Potency, µM (top dose mostly 106 µM), hits mostly inhibitors; Thyroid hormone receptor beta (Homo sapiens), P10828; AID 1469, 2008; TRbeta-SRC2 peptide binding, fluorescence polarization; receptor liganded with 1 µM T3; 0.065% of 280,000 active; further: nearly all actives have a fitted effect of over 50% in size
#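 Compounds were added to 0.6 uM TRb ligand-binding domain and 20 nM Texas Red-labeled SRC2 peptide in Tris buffer containing 1 uM T3, incubated 5 hr at ambient temperature, then read by fluorescence polarization.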
# Hits are given with their value; – = inactive; ? = inconclusive; · = no result given; ! = not confirmed by another sample; [ ] = remark or other dose. Unless noted, the call rests on the fitted dose curve; in most records, active means well fitted curve in the direction sought with a large enough effect; inconclusive means small, poorly fitted or top-dose-only effect, or another doubt; inactive means no such curve, though single readings can be large; an effect the other way counts as inactive or inconclusive.
SMILES,TR SRC2 fluor cs,Tau fibril FP,Tau ThT inhib,Tau fluor counter,TRb SRC2 PPI
CCN(CC)c1ccc(/C=C/C(=O)C2C(=O)C=C(C)OC2=O)cc1 (configuration not stated),32µM[fluorescent],?,3.2µM,6.3µM[fluorescent],?
CCCC(=O)Oc1c(Sc2ccc(C)cc2)c(C)nn1-c1ccccc1,–,?,25µM,–,–
CCOc1ccc(C(=O)Nc2ccc3c(c2)N(C(C)=O)CCC3)cc1OCC,–,–,–,–,–
COc1ccnc(CSC(N)=Nc2cccc(C(F)(F)F)c2)c1,–,?,18µM,?,–
COc1ccc(Nc2nc(-c3cccs3)cs2)cc1,–,–,?,?,–
COCCn1c(SCCCC(=O)c2ccc(Br)cc2)nnc1-c1ccncc1,–,–,–,–,–
COc1ccc(-c2ccc(C(=S)N3CCN(C(C)=O)CC3)o2)cc1,–,?,28µM,–,–
Oc1ccc(Nc2nc(-c3cccs3)cs2)cc1,–,–,?,11.2µM[quencher],–
Cc1cccn2c(=O)c(C(=O)NCCCN3CCCCC3C)c(O)nc12 (configuration not stated),18µM[quencher],–,–,–,–
CC1CCCN(c2ccc(C(=O)Nc3ccc4c(c3)OCO4)cc2[N+](=O)[O-])C1 (configuration not stated),–,–,7.1µM,?,–
CCC1=Nc2ccccc2NC2=C1C(=O)CCC2,–,?,25.1µM,?,–
COc1ccc2c(c1)Cc1sc(NC(=O)c3cccc(F)c3)nc1-2,–,–,3.2µM,?,–
COCCc1nn2c(=O)cc(COC(=O)COc3ccc(F)cc3)nc2s1,–,–,–,–,–
CC1(C)CC(=O)C2=C(C1)c1c(ccc3ccccc13)NC2c1cc([N+](=O)[O-])cc([N+](=O)[O-])c1O (configuration not stated),–,?,11µM,?,–
Cc1ccc(N=Nc2c(O)ccc3ccccc23)c(C)c1,45µM[fluorescent],·,·,·,40µM
N#Cc1ccc(-c2ccco2)nc1SCC(=O)c1ccc(Cl)cc1,–,–,5µM,?,–
CCCN1C(=O)/C(=C/c2ccc(C)o2)NC1=S,–,?,25.1µM,–,–
O=C(Nc1ccc(O)c(-c2nc3ccccc3s2)c1)c1cccs1,–,–,–,–,–
Cc1cccc(NC(=O)C(=O)NCC(c2cccnc2)N2CCOCC2)c1 (configuration not stated),–,–,–,–,–
Nc1ccc2nc(-c3ccccn3)[nH]c2c1,–,–,25µM,?,–
COc1ccc(-c2c(-c3ccc(O)cc3O)n[nH]c2C(F)(F)F)cc1,–,–,–,11µM[quencher],–
CCOc1cccc(CNCCCSc2nnnn2C)c1,?,–,–,–,–
CCC(=O)N1CCc2cc(S(=O)(=O)NC(Cc3ccccc3)C(=O)Nc3ccccc3C)ccc21 (configuration not stated),–,–,?,–,–
CCOc1ccc(CCNC(=O)Cn2nnc(-c3ccccc3Cl)n2)cc1OCC,–,–,–,–,–
CC(C)c1ccc(NC(=O)CSc2nc(=O)n(Cc3cccnc3)c3c2CCC3)cc1,–,–,–,–,–
SMILES,TR SRC2 fluor cs,Tau fibril FP,Tau ThT inhib,Tau fluor counter,TRb SRC2 PPI
COc1ccc(Nc2nnc(SC(C(=O)Nc3cc(C)ccc3C)c3ccccc3)s2)cc1 (configuration not stated),–,?,–,?,–
COc1ccc2c(c1)-c1nc(NC(=O)c3ccccc3F)sc1CC2,?,?,?,?,–
Nc1ccc(C(=O)O)c(O)c1,–,–,?,?,–
C=CCC1C=CC(OC(=O)OCC)C(COC(=O)OCC)O1 (configuration not stated),–[11.2 µM],–[11.6 µM],–[11.5 µM],–[11.6 µM],–[11.2 µM]
O=C(NCc1ccccc1)c1sc(=S)n2c1[nH]c(=O)c1ccccc12,–,–,14µM,?,–
Cc1ccccc1-c1ccnc2[nH]n(-c3ccccc3)c(=O)c12,–,–,?,–,–
